Values without a mark were called inactive. Inconclusive results are not listed. Entries that show only a call come without a potency. The source made the active and inactive calls. Unless noted, calls come from the whole dose curve; as a rule, active = well fitted curve in the direction sought with a large enough effect in the repeat runs; inconclusive = weak or mixed curves; inactive = no such curve, though single readings can be large; an effect the other way counts as inactive or inconclusive.
Columns and labels:
[1] = biological target: Luciferin 4-monooxygenase (Photinus pyralis) (UniProt P08659); experiment: qHTS assay to identify small molecule inhibitors of firefly luciferase (AID 1224835); note: nearly all actives have a fitted effect of over 25% in size; note: potency is the fitted concentration of half-maximal effect
Sequence of Luciferin 4-monooxygenase (Photinus pyralis) (P08659 whole entry, looked up): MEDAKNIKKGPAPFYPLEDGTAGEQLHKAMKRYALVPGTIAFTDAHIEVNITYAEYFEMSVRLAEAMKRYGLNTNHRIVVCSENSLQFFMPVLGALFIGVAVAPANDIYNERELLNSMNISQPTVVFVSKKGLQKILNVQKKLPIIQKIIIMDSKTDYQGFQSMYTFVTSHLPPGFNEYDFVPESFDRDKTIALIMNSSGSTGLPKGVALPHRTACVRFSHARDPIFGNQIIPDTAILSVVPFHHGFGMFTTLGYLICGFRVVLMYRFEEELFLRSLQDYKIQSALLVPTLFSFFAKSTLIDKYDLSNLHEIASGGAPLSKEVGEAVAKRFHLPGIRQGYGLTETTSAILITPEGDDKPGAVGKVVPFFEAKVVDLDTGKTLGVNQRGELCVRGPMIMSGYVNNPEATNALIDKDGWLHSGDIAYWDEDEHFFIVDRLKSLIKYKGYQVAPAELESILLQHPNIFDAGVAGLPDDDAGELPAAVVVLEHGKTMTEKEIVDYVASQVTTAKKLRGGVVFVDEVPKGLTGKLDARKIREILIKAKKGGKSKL
In short: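 Inhibition of purified Photinus luciferase is measured by luminescence. Substrate levels (D-luciferin, ATP) sit at their KM values. Each compound is tested in a concentration series.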

[2] = biological target: Nuclear receptor subfamily 1 group I member 3 (Homo sapiens) (UniProt Q14994); experiment: qHTS assay to identify small molecule antagonists of the constitutive androstane receptor (CAR) signaling pathway (AID 1224838);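 note: HepG2 cells stably expressing hCAR with CYP2B6 luciferase reporter stimulated by CITCO; nearly all actives have a fitted effect of over 40% in size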
Sequence of Nuclear receptor subfamily 1 group I member 3 (Homo sapiens) (Q14994 whole entry, looked up): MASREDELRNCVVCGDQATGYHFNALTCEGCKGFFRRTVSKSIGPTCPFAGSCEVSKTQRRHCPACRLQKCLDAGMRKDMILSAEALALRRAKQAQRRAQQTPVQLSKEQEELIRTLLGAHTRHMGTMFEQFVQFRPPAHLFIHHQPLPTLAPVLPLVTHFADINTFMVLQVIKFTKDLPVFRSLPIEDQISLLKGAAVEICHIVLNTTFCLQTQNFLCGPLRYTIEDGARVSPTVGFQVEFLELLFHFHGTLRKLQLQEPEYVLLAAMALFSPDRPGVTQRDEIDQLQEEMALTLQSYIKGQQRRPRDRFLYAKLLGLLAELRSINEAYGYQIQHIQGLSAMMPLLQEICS
In short: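 Antagonist mode used CITCO at a final 50 nM to activate CAR in human hepatoma HepG2 cells carrying stable hCAR and a 2.2 kb CYP2B6 promoter-luciferase construct. Compounds were tested at 15 concentrations over 24 h, with luminescence as the end point.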

[3] = biological target: Nuclear receptor subfamily 1 group I member 3 (Homo sapiens) (UniProt Q14994); experiment: qHTS assay to identify small molecule agonists of the constitutive androstane receptor (CAR) signaling pathway (AID 1224839); note: nearly all actives have a fitted effect of over 15% in size; note: potency is the fitted concentration of half-maximal effect
In short: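 A 15-concentration quantitative screen uses HepG2 cells co-transfected stably with human CAR and CYP2B6-2.2kb reporter. Treatment lasts 24 h with 0.75 uM PK11195 final present; ONE-Glo luminescence is the signal.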

[4] = qHTS assay to identify small molecule antagonists of the estrogen related receptor signaling pathway with the pleiotropic PPARgamma coactivator (PGC) from Tox21 10K library - cell viability counter screen (AID 1224840; active = well fitted cell-killing curve with a large enough effect in the repeat runs, not every such curve was filed as active; note: nearly all actives have a fitted effect of over 40% in size)
In short: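 Multiplexed viability counter screen in the PGC/ERR cell line: cells treated with DMSO-dissolved compounds for 17.5 hours at 37 C, then viability measured as CellTiter-Fluor fluorescence.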

[5] = qHTS assay to identify small molecule antagonists of the estrogen related receptor signaling pathway with the pleiotropic PPARgamma coactivator (PGC) from Tox21 10K library (AID 1224841; call rule not given here; note: actives are mostly falling curves and most rising ones were filed inactive; nearly all actives have a fitted effect of over 50% in size)
In short: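 Steps: plate 2,000 PGC/ERR cells per well; incubate 6 h at 37 C with 5% CO2; transfer compounds from DMSO stocks by pin tool; incubate 18 h at 37 C; add One-Glo; measure luminescence 30 min later.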

[6] = qHTS assay to identify small molecule agonists of the estrogen related receptor signaling pathway with the pleiotropic PPARgamma coactivator (PGC) from Tox21 10K library (AID 1224842); note: nearly all actives have a fitted effect of over 15% in size
In short: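 Luminescence from One-Glo (30 min, room temperature) measured after PGC/ERR cells had 18 h at 37 C with pinned compound (23 nL in DMSO). Cells had been seeded at 2,000 per well and pre-incubated 6 h.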

[7] = qHTS assay to identify small molecule agonists of the hypoxia (HIF-1) signaling pathway - cell viability counter screen (AID 1224844; calls by dose curve; note: nearly all actives have a fitted effect of over 50% in size)
In short: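 Cytotoxicity was measured in parallel with the HRE-driven beta-lactamase readout: after 17 hrs of compound exposure at 37C, HRE-bla ME-180 cells received CellTiter-Glo and luminescence was recorded 30 min later.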

[8] = qHTS assay to identify small molecule agonists of H2AX - cell viability counter screen (AID 1224847; calls by dose curve; note: top concentration of the series differs between compounds; nearly all actives have a fitted effect of over 30% in size)
In short: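 We seed wild-type CHO-K1 cells overnight, treat them for 3 hr at 37C with compounds in 15-concentration series, and quantify remaining viability by CellTiter-Glo luminescence.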

[9] = qHTS assay to identify small molecule antagonists of the estrogen related receptor (ERR) signaling pathway from Tox21 library (AID 1224848); note: nearly all actives have a fitted effect of over 50% in size
In short: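 ERR cell line, 2,000 cells/well. 6 h settle, then compound (DMSO) added; 18 h at 37 C; ONE-Glo luminescence after 30 min RT.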

[10] = qHTS assay to identify small molecule agonists of the estrogen related receptor (ERR) signaling pathway from Tox21 library (AID 1224849; calls by dose curve; note: nearly all actives have a fitted effect of over 15% in size); settings: ERR reporter cell line, ONE-Glo luciferase, 18 h; at 92.4 µM (top of the series) unless noted
In short: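 Cells carrying the ERR reporter were plated and allowed to settle for 6 h, exposed to library compounds for 18 h at 37 C, then lysed with ONE-Glo and luminescence measured.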

[11] = qHTS RealTime-Glo MT Cell Viability Assay in HepG2 cells - 24 hour (AID 1224867); note: nearly all actives have a fitted effect of over 50% in size
In short: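 Cells + NanoLuc/prosubstrate dispensed (600 cells/well) → 5 h at 37 C/5% CO2 → compounds in DMSO transferred → 40 h incubation at 37 C, luminescence read at 0, 8, 16, 24, 32, 40 h.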

[12] = A CellTox Green Cytotoxicity Assay to monitor cytotoxicity in HEK293 cells - 0 hour (AID 1224869); note: nearly all actives have a fitted effect of over 50% in size
In short: (§1)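 Cells (HEK293, 600/well) and dye reagent are dispensed together. After 5 h at 37 C, 23 nL compound is pinned in. Plates stay at 37 C for 40 h with fluorescence read at 0h, 8h, 16h, 24h, 32h and 40h.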

[13] = qHTS RealTime-Glo MT Cell Viability Assay in HepG2 cells - 40 hour (AID 1224870); note: nearly all actives have a fitted effect of over 50% in size
In short: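 Real-time viability: cells seeded at 600 per well together with NanoLuc and cell-permeant prosubstrate, compounds added after 5 h incubation. Luminescence tracked at 0, 8, 16, 24, 32 and 40 h of exposure.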

[14] = qHTS assay to identify small molecule agonists of the constitutive androstane receptor (CAR) signaling pathway - cell viability counter screen (AID 1224836); note: nearly all actives have a fitted effect of over 45% in size; note: potency is the fitted concentration of half-maximal effect
In short: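 Counter screen multiplexed with the CAR reporter readout: HepG2 cells co-transfected with hCAR and the CYP2B6-2.2kb construct receive a 15-concentration compound series and 0.75 uM PK11195 (final), then CellTiter-Fluor fluorescence is read after 23 h.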

[15] = qHTS RealTime-Glo MT Cell Viability Assay in HEK293 cells - 32 hour (AID 1224868); note: nearly all actives have a fitted effect of over 50% in size; note: potency is the fitted concentration of half-maximal effect
In short: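 Tox21 10K qHTS, HEK293, 600 cells/well, RealTime-Glo reagent co-dispensed with cells; 5 h preincubation, compound by pintool, 37 C, luminescence at 0–40 h.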

[16] = A CellTox Green Cytotoxicity Assay to monitor cytotoxicity in HEK293 cells - 40 hour (AID 1224871); note: nearly all actives have a fitted effect of over 45% in size
In short: as §1

[17] = qHTS assay to identify small molecule antagonists of the constitutive androstane receptor (CAR) signaling pathway - cell viability counter screen (AID 1224837); note: nearly all actives have a fitted effect of over 45% in size
In short: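 Viability was measured with CellTiter-Fluor in a HepG2 line carrying stably transfected hCAR and a CYP2B6-2.2kb construct. Cells were exposed for 23 hr at 37 C to 15 compound concentrations with 50 nM CITCO as agonist.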

[18] = biological target: Thyrotropin receptor (Homo sapiens) (UniProt P16473); experiment: qHTS assay to identify small molecule agonists of the thyroid stimulating hormone receptor (TSHR) signaling pathway (AID 1224843; calls by dose curve; note: nearly all actives have a fitted effect of over 45% in size)
Sequence of Thyrotropin receptor (Homo sapiens) (P16473 whole entry, looked up): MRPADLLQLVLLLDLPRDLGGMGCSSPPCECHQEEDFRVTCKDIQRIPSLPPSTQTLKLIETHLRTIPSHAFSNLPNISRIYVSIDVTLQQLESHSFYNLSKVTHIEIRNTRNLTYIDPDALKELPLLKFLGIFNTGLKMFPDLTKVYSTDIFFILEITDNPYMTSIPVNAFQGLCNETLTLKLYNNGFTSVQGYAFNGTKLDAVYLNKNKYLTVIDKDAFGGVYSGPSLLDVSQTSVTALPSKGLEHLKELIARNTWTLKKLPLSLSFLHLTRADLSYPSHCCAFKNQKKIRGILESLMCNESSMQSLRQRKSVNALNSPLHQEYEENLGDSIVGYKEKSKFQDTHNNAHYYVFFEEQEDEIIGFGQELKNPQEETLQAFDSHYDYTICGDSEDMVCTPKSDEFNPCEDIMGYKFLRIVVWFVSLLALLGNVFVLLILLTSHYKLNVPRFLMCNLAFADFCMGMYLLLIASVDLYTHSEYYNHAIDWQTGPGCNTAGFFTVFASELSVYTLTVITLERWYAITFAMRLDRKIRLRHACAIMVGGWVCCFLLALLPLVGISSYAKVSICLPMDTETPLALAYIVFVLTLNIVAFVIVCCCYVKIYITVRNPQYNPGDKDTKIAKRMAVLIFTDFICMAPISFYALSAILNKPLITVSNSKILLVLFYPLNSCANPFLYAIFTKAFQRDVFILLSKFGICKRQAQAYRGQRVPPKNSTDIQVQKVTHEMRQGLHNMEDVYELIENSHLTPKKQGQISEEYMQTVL
In short: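 A cell-based cAMP HTRF format was run in TSHR-transfected HEK293 cells, 800 per well. Treatment: 30 min, room temperature. Detection: 1 h with labelled cAMP and anti-cAMP cryptate. Concentration-response over 15 points, three replicates.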

[19] = qHTS assay to identify small molecule agonists of H2AX (AID 1224845; active = well fitted activation curve with a large enough effect in the signal ratio in the repeat runs, not every such curve was filed as active; the % refers to the signal ratio)
In short: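 Phospho-H2AX Ser139 measured by HTRF (ex 320 nm; em 665 and 620 nm) after 24 hr antibody incubation. Compounds, 15 concentrations, 0.76% DMSO, were applied to CHO-K1 cells for 3hr at 37C before lysis.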

[20] = qHTS assay to identify small molecule agonists of the hypoxia (HIF-1) signaling pathway (AID 1224846; active = well fitted activation curve with a large enough effect in the signal ratio in the repeat runs, not every such curve was filed as active; the % refers to the signal ratio)
In short: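 Compounds from the Tox21 10K library, dissolved in DMSO, are tested for induction of a hypoxia response element–controlled beta-lactamase reporter in ME-180 cells. Exposure lasts 17 hrs at 37C after a 5 hr settling period, followed by CCF4-AM FRET substrate.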

## CCCN(C1CCN(C(=O)C2CCNCC2)CC1)[C@@H]1CCc2ccc(OC)cc2C1
[1]
  Potency: inactive
[2]
  Potency: inactive
[3]
  Potency: inactive
[4]
  Potency: inactive
[5]
  Potency: inactive
[6]
  Potency: inactive
[7]
  Potency: inactive
[8]
  Potency: inactive
[9]
  Potency: inactive
[10]
  activity change, positive = activation: -8.07%
[11]
  outcome: inactive
[12]
  Potency: inactive
[13]
  Potency: inactive

## O=C1c2ccccc2C(=O)C1c1ccc2cc(S(=O)(=O)O)cc(S(=O)(=O)O)c2n1
[1]
  Potency: 30.6 µM (active)
[14]
  Potency: 66.1 µM (active)
[2]
  Potency: inactive
[3]
  Potency: 41.7 µM (active)
[5]
  Potency: inactive
[6]
  Potency: inactive
[8]
  Potency: inactive
[9]
  Potency: inactive
[10]
  activity change, positive = activation: 54.8% (active)
[11]
  outcome: inactive
[15]
  Potency: inactive
[12]
  Potency: inactive
[13]
  Potency: inactive
[16]
  Potency: inactive

## NCCOCCOCCN
[14]
  Potency: inactive
[17]
  Potency: inactive
[2]
  Potency: inactive
[3]
  Potency: inactive
[4]
  Potency: inactive
[5]
  Potency: inactive
[6]
  Potency: inactive
[18]
  Potency: inactive
[8]
  Potency: inactive
[9]
  Potency: inactive
[10]
  activity change, positive = activation: -4.55%
[11]
  outcome: inactive
[15]
  Potency: inactive
[12]
  Potency: inactive
[16]
  Potency: inactive

## CC(=O)OCC(=O)[C@@]1(O)CC[C@H]2[C@@H]3CCC4=CC(=O)C=C[C@]4(C)[C@@]3(F)[C@@H](O)C[C@@]21C
[1]
  Potency: inactive
[14]
  Potency: inactive
[3]
  Potency: inactive
[18]
  Potency: inactive
[7]
  Potency: inactive
[19]
  Potency: inactive
[20]
  outcome: inactive
[8]
  Potency: inactive
[11]
  outcome: inactive
[12]
  Potency: inactive
[13]
  Potency: inactive

## NC(=O)c1ccccc1
[1]
  Potency: inactive
[14]
  Potency: inactive
[2]
  Potency: inactive
[3]
  Potency: inactive
[18]
  Potency: inactive
[7]
  Potency: inactive
[19]
  Potency: inactive
[11]
  outcome: inactive
[15]
  Potency: inactive
[12]
  Potency: inactive
[16]
  Potency: inactive

## O=C(O)c1ccncc1
[1]
  Potency: 73 µM (active)
[4]
  Potency: inactive
[6]
  Potency: inactive
[18]
  Potency: inactive
[7]
  Potency: inactive
[19]
  Potency: inactive
[8]
  Potency: inactive
[10]
  activity change, positive = activation: -23.5%
[11]
  outcome: inactive
[15]
  Potency: inactive
[12]
  Potency: inactive
[13]
  Potency: inactive
[16]
  Potency: inactive

## CCCCCCCCCCCCCCCCC(=O)O
[14]
  Potency: inactive
[17]
  Potency: inactive
[2]
  Potency: inactive
[3]
  Potency: inactive
[4]
  Potency: inactive
[18]
  Potency: inactive
[7]
  Potency: inactive
[19]
  Potency: inactive
[20]
  outcome: inactive
[8]
  Potency: inactive
[11]
  outcome: inactive
[15]
  Potency: inactive
[12]
  Potency: inactive
[13]
  Potency: inactive
[16]
  Potency: inactive

## O=C1c2ccccc2C(=O)c2c1ccc(O)c2O
[1]
  Potency: 34.7 µM (active)
[14]
  Potency: inactive
[2]
  Potency: inactive
[3]
  Potency: inactive
[7]
  Potency: inactive
[20]
  outcome: inactive
[8]
  Potency: inactive
[11]
  outcome: inactive
[15]
  Potency: inactive
[12]
  Potency: inactive
[13]
  Potency: inactive
[16]
  Potency: inactive

## CC(C)(Cc1c[nH]c2ccccc12)NCC(O)COc1ccccc1C#N (configuration not stated)
[1]
  Potency: inactive
[14]
  Potency: inactive
[6]
  Potency: inactive
[7]
  Potency: inactive
[19]
  Potency: inactive
[20]
  outcome: inactive
[9]
  Potency: inactive
[10]
  activity change, positive = activation: -15.2% [at 42.5 µM]
[11]
  outcome: inactive
[15]
  Potency: 16.9 µM (active)
[12]
  Potency: inactive
[13]
  Potency: inactive
[16]
  Potency: inactive

Reference: PubChem BioAssay (Tox21)
